An excerpt weighted towards active compounds, which were near 2.7% of everything screened.
ERG Ets-DNA blk – blocks human ERG Ets domain binding to DNA | AID 624246 | 370,000 tested, 0.028% active | Potency, µM (top dose mostly 76.9 µM), for the others: at the top dose FP activity, negative = inhibition, hits mostly inhibitors | P11308 | fluorescence polarization, His-ERG Ets domain / labelled DNA; active = well fitted inhibition curve with a large enough effect in the polarisation, with a control signal flat; inconclusive = small, poorly fitted or top-dose-only effect, or effect the other way, or a change in a side signal; inactive = no such curve, though single readings can be large or run the other way; the % refers to the polarisation;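 also: polarization taken with two DNA probes labelled with fluorescein and Texas red; potency is read from the fitted curve at half-maximal effect; % of control where 0% means no effect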
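His-tagged ERG Ets domain (1 uM in the protein solution; 300mM KCl, 50mM Tris-HCl, 1mM EDTA, 1mM DTT, pH 7.5) received compound, then a probe mix of 5 nM fluorescein-DNA and 100nM Texas-615-DNA. Fluorescence polarization was read for both dyes.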
Nrf2 ARE act – activators of Nrf2 (ARE) signaling; Potency, µM (highest dose often 46.1 µM), for inactives: at the top dose activation, usual class: activators; AID 624171; 410,000 tested, 0.31% active; AREc32 ARE-luciferase reporter (MCF7-derived line), luminescence, 24 h; also: potency is read from the fitted curve at half-maximal effect; % of control where 0% means no effect; nearly all actives have a fitted effect of over 65% in size
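Cells of the AREc32 ARE-luciferase line are plated in OPTI-MEM containing 5% FBS and left overnight at 37 deg C. Compounds are pinned in, incubation continues 24 hr, and firefly luciferase signal is then measured.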
Nrf2 inh – Nrf2 pathway inhibition | A549 ARE-Fluc reporter, luciferase luminescence, 18-24 h | AID 504444 | Potency, µM (doses to about 46 µM), without a hit: at the top dose activity change, negative = inhibition, hits mostly inhibitors | 360,000 tested, 2.1% active; also: potency is read from the fitted curve at half-maximal effect; % is scaled to controls: 0 for no effect and ±100 for the full control effect; nearly all actives have a fitted effect of over 60% in size
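Concentration-response testing used A549 ARE_Fluc cells at 5000 cells/well. Following an 18-24 h compound incubation, viability was read by fluorescence (Ex 405/Em 525) and luciferase output by luminescence.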
A549 tox – counter-screen for Nrf2 inhibitors: cytotoxicity in A549 cells. 390,000 tested, 0.16% active. Potency, µM (highest dose often 46 µM), inactives show top-dose activity change, negative = cytotoxicity, most hits filed as inhibitors. A549 ARE-Fluc cells, CellTiter-Fluor viability, 18-24 h; also: potency is read from the fitted curve at half-maximal effect; % is scaled to controls: 0 for no effect and ±100 for the full control effect
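A549 ARE-Fluc cells in 5% FBS OPTI-MEM, 5000 cells/well, rested 2 h then exposed to compounds in concentration-response for 18-24 h at 37 °C. Viability by CellTiter-Fluor fluorescence (Ex 405/Em 525) after 30 min; luciferase luminescence (BugLite, 15 min, RT) read afterwards.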
LDHA block – blocks human lactate dehydrogenase A; activity change, % (values are at about 110 or 230 µM); AID 1347041; purified LDHA, NADH/diaphorase-resazurin fluorescence; active compounds read low; 480,000 tested, 0.15% active; P00338; in the data active = activity change below about -30%; inconclusive = mostly about -25% to -30%;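 also: plate controls were DMSO wells for no effect and wells without enzyme for full effect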
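LDH5 2 nM; NADH 0.06 mM, pyruvate 0.2 mM; 200 mM Tris pH 7.4, EDTA, Tween-20; 5 min RT. Detection: diaphorase 0.133 mg/mL + resazurin 37 µM, fluorescence ex540/em590 at 0 and 20 min; normalized to enzyme-free and DMSO wells.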
ALOX12 inh – inhibitors of human 12S-lipoxygenase ALOX12. P18054. purified 12hLO, xylenol orange hydroperoxide absorbance. 580,000 tested, 1.1% active. AID 1671190. Potency, µM (top dose mostly 108 µM), inactives show top-dose activity change, negative = inhibition, most hits filed as inhibitors; also: potency is read from the fitted curve at half-maximal effect; % is scaled to controls: 0 for no effect and ±100 for the full control effect
Target sequence (P18054 whole entry, looked up): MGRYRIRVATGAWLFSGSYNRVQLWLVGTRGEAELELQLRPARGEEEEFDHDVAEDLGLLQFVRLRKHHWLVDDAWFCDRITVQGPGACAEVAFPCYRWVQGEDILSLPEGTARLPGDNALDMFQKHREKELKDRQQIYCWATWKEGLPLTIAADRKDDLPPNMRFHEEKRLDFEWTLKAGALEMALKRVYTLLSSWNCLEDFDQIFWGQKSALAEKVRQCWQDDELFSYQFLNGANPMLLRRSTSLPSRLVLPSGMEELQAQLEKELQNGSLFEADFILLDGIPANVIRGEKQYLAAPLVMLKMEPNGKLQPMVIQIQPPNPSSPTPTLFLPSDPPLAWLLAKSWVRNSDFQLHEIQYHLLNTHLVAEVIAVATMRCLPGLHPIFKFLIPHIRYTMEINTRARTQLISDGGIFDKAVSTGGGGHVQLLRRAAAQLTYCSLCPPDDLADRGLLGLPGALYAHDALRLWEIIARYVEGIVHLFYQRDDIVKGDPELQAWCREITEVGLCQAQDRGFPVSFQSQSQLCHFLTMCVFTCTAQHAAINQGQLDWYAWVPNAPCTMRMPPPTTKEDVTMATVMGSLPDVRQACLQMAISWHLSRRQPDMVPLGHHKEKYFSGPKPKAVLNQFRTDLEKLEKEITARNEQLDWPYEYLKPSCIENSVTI
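Purified human 12hLO at 150 nM in 25 mM Hepes, 0.01% Triton X-100, pH 7.0, preincubated 15 min at room temperature with compound. Reaction started with 40 uM arachidonic acid, 30 min at room temperature. Hydroperoxide measured by Fe-xylenol orange, 573/405 nm absorbance ratio.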
* marks the source's active call; other numbers are inactive results; ? = inconclusive; · = no result shown; ! = a repeat was not active; [ ] = another dose, or the depositor's remark. Unless noted, calls follow the shape of the dose curve; as a rule, active = well fitted curve in the direction sought with a large enough effect; inconclusive = small, poorly fitted or top-dose-only effect, or another doubt; inactive = no such curve, though single readings can be large; an effect the other way counts as inactive or inconclusive.

SMILES	ERG Ets-DNA blk	Nrf2 ARE act	Nrf2 inh	A549 tox	LDHA block	ALOX12 inh
O=C(Nc1ccccn1)Nc1ccccc1[N+](=O)[O-]	16.1%	3.98µM*	20.9%	-0.3%	-2.5	0.0%
CCN1C(=O)[C@H]2[C@@H](c3ccc(-c4cccc(Cl)c4)c(OC)c3)N3CCC[C@@]3(C(=O)OC)[C@H]2C1=O	14.8%	13.5%	?	-2.6%	-4.0	50.1µM*
CCCCC(=O)NC(=S)Nc1cccc(Cl)c1N1CCCCC1	2.1%	0.1%	-8.0%	9.2%	2.7	35.5µM*
COc1cc2c(cc1OC)CN(C(=S)Nc1cccc(Cl)c1C)CC2	1.8%	-0.1%	18.4µM*	-9.0%	-5.4	0.1%
COc1ccc(C(=O)COC(=O)c2ccc(OC(F)F)c(OC)c2)c(OC)c1	·	·	·	·	5.0	?
C=CS(=O)(=O)c1ccc(Oc2ccc(S(=O)(=O)C=C)cc2)cc1	-8.9%	-2.0%	18.4µM*	?	-8.7	-11.9%
COc1ccc(-c2[nH]nc3c2C(c2ccc(F)cc2)C2=C(CC(C)(C)CC2=O)N3)cc1 (stereo not drawn)	·	·	·	·	-2.9	?
Cc1csc2c(N3CCN(C(=S)Nc4ccc(F)cc4F)CC3)ncnc12	1.6%	0.6%	18.4µM*	-5.0%	-5.3	?
O=c1[nH]c(CSc2nnc(-c3ccccc3)n2-c2ccccc2)nc2ccccc12	6.1%	0.6%	-9.5%	6.3%	4.3	-2.7%
C/C(=N\Nc1ccc([N+](=O)[O-])cc1[N+](=O)[O-])c1cccnc1	-9.4%	5.7%	?	-16.4%	-0.4	?
CNCc1ccncc1	·	·	·	·	·	0.327µM*
Cn1c(=O)c2cc(C(=O)NC3CCCCCC3)sc2c2ccccc21	2.2%	8.2%	18.4µM*	?	-2.9	?
COc1cccc(S(=O)(=O)Nc2c(NC3CCCC3)c3ccccc3oc2=O)c1	·	·	·	·	-7.4	?
COc1cccc(CN2CCN(Cc3[nH]c4ccccc4c3C)CC2CCO)c1 (stereo not drawn)	-4.4%	8.1%	?	-2.7%	2.6	-28.1%
N#CC(=C(/N)Sc1ccccc1N)/C(C#N)=C(\N)Sc1ccccc1N	·	·	·	·	·	31.6µM*!
CC(=NNc1nc2ccccc2o1)c1cc2ccccc2cn1	9.2%	-1.8%	?	10.3µM*	-2.6	?
Cc1cccc(Oc2ccc(S(=O)(=O)N3CCCCC3)cc2NC(=O)c2ccncc2)c1	·	·	·	·	1.3	?
CCN(Cc1ccccc1)C(=O)c1sc2nc3n(c(=O)c2c1C)CCCC3	13.0%	-0.1%	23.1µM*	-13.2%	-14.1	3.8%
CN(CC(=O)Nc1ccccc1Cl)C(=O)c1cccc(S(=O)(=O)N2CCN(Cc3ccccc3)CC2)c1	-7.9%	-0.2%	14.6µM*	-4.6%	2.4	-2.6%
Cn1c(CN2CCCC2)nc2cc(NC(=O)c3ccc(Cl)cc3)ccc21	-1.4%	4.4%	?	-9.7%	-2.2	12.8%
COc1ccc(-c2cc3c(cn2)CN(Cc2ccccc2)CCN3)cc1OC	·	·	·	·	·	-7.1%[176 µM]
CCN1CC(CN(C)Cc2cn(-c3ccccc3C)nc2-c2ccc(OC)c(F)c2)CC1=O (stereo not drawn)	·	·	·	·	·	10.1%
O=C(O)c1ccc(N/N=C/c2cccc3cccnc23)cc1	8.0%	-0.3%	?	-18.8%	-2.9	1.6%
Cc1ccc(NS(=O)(=O)c2ccc(-c3cnc(C4CC4)o3)cc2)cc1N(C)C	-0.8%	0.5%	·	-7.7%	2.7	-8.7%
Cc1ccc(CNC(=O)c2nc(S(=O)(=O)Cc3ccc(C)cc3)ncc2Cl)cc1	0.4%	9.6%	11.6µM*	-19.8%	5.1	-9.4%
SMILES	ERG Ets-DNA blk	Nrf2 ARE act	Nrf2 inh	A549 tox	LDHA block	ALOX12 inh
COc1ccc(-c2nc3cc(NC(=O)c4ccc(C)cc4)ccc3o2)cc1OC	·	·	·	·	5.7	-18.9%
CC(=O)N1CCC(C(=O)N2CCC3(CC2)NC(=O)N(c2cccc(Cl)c2)N3)CC1	·	·	·	·	·	1.26µM*
CCCCCCCCCOC(C)=O	·	·	·	·	·	6.6%[176 µM]
O=S(=O)(NC[C@H]1O[C@@H](CO)[C@@H](O)[C@H]1N1CCN(c2ccccn2)CC1)c1ccc(Cl)cc1	·	·	·	·	·	17.8µM*
Cc1ccc(N(CC(O)COCc2ccco2)S(=O)(=O)c2ccc(C)cc2)cc1 (stereo not drawn)	0.5%	6.8%	3.6%	15.7%	2.5	35.5µM*
COc1cc2oc3ccc(C#Cc4ccccn4)cc3c(=O)c2cc1OC	-6.4%	3.8%	-9.2%	4.3%	-11.0	-16.5%
O=C(N/N=C/c1ccc(Br)cc1)c1cccc(N/N=C/c2ccc(Br)cc2)c1	·	·	·	·	0.3	?
C=CCSc1ccccc1NC(=O)c1cc(C)c(C)s1	·	·	·	·	-0.5	?
CCSC1(SCC)N=C(N)C2(C#N)C(c3ccccc3)NC3=C(CCC3)C12C#N (stereo not drawn)	2.4%	14.1µM*	1.3%	3.8%	-3.0	0.4%
Cc1ccc(C(C)(C)C)cc1CC(=O)O	·	·	·	·	2.8	-5.0%
N#Cc1nc(-c2ccccc2)oc1NCc1ccc2c(c1)OCO2	·	·	·	·	0.5	-8.8%
O=C(N/N=C/c1ccc([N+](=O)[O-])o1)c1ccc(O)cc1	-5.5%	-2.2%	20.6µM*	20.6µM*	-3.8	-15.1%[22.9 µM]
COCCOc1nc2c(c(=O)n(C)c(=O)n2C)n1C(C)c1ccccc1 (stereo not drawn)	·	·	·	·	-35.6*	30.4%
O=C(Nc1ccccc1Br)c1cnn2c(C(F)F)cc(C3CC3)nc12	·	·	·	·	1.5	4.4%
CCn1c(CSc2n[nH]c(-c3ccccc3)n2)nc2cc(S(=O)(=O)N3CCOCC3)ccc21	·	·	·	·	8.9	7.1%
COc1ccc(-c2cc([C@H]3[C@@H]4C=CCC[C@@]4(C)C(=O)N3Cc3ccccc3)ccc2F)cc1OC	-0.1%	-0.5%	?	-10.4%	1.9	11.2µM*
O=C(CBr)c1ccc(Oc2ccc(C(=O)C[n+]3ccccc3Cl)cc2)cc1	·	·	·	·	-72.0*	·
Cc1ccc2[nH]c(-c3ccc(Cl)cc3)c(C#N)c2c1	·	·	·	·	·	-10.2%
